This assay deals with furin, P09958. The assay is described as follows: furin cleavage Z-score vs untreated control; higher = more cleavage, active = 3.5 or more, inactive = 1 or less, 8 variable residues between constant flanks. Put shortly: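 Peptides 8 residues long, fused to a cDNA oligonucleotide, were fixed to magnetic beads by the N-terminus and exposed to purified furin. The 0.01 ml reactions contained 50 mM HEPES pH 7.5 with CaCl2 and NaCl at 1:10 enzyme:substrate and ran 7.5, 15 or 30 min. For the cleavage Z-score, log counts of sequenced released DNA were compared with furin-free reactions, lowess-adjusted and scaled by median absolute deviation.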
Chain of furin, P09958 (P09958 whole entry, the tested form may be a part): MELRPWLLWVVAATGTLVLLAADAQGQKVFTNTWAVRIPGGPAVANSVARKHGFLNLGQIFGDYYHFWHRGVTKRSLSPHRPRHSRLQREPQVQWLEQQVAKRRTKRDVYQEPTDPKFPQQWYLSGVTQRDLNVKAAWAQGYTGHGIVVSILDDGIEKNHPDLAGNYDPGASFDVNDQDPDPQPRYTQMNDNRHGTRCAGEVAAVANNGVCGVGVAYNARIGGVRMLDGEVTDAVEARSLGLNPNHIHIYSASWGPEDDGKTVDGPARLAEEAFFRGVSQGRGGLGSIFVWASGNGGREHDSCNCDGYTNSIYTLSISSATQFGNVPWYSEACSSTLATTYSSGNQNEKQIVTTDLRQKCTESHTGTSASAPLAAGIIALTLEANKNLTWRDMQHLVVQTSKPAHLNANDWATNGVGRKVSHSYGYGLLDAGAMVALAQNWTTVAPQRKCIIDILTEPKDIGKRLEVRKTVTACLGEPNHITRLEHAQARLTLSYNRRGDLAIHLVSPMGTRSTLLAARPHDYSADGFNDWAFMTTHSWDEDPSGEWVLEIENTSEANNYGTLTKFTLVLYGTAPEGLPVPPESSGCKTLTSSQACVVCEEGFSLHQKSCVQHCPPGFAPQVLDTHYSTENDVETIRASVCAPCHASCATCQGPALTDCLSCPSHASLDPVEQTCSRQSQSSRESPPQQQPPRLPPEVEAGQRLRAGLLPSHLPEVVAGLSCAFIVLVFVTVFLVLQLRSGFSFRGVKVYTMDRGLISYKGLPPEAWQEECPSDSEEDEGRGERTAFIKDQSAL

The list shows a part of the results. The true hit rate is not given.

For CALAVAVEPVAGNASASA [HC644], the “furin cleavage Z-score” value was 0.342 (inactive) (7.5 min), -1.7 (inactive) (15 min) and -0.692 (inactive) (30 min).

Take CAANLLWRQEAGNASASA [HC1275]: the “furin cleavage Z-score” value by setting is: (7.5 min) 1.65; (15 min) 1.09; (30 min) 0.698 (inactive).

As for CADIYHSVSHAGNASASA [HC1650], the “furin cleavage Z-score” value runs as follows: (7.5 min) -2.02 (inactive); (15 min) -1.09 (inactive); (30 min) -0.935 (inactive).

As to CARAKRAVSHAGNASASA [FS-2544], the “furin cleavage Z-score” value is 7.56 (active) (7.5 min), 8.33 (active) (15 min) and 7.62 (active) (30 min).

On to CARNKRQSKSAGNASASA [FS-3009], for which the “furin cleavage Z-score” value was 3.6 (active) (7.5 min), 6.73 (active) (15 min) and 6.06 (active) (30 min).

As for CARAPRSVGGAGNASASA [FS-1886], the “furin cleavage Z-score” value by setting is: (7.5 min) -0.25 (inactive); (15 min) 0.302 (inactive); (30 min) 0.769 (inactive).

CARNKRNSKMAGNASASA [FS-2397]: the “furin cleavage Z-score” value (7.5 min) was 6.32 (active), the “furin cleavage Z-score” value (15 min) was 8.34 (active) and the “furin cleavage Z-score” value (30 min) was 7.25 (active).

Turning to CARAKRSPKHAGNASASA [FS-2639], the “furin cleavage Z-score” value (7.5 min) is 5.3 (active), the “furin cleavage Z-score” value (15 min) was 6.19 (active) and the “furin cleavage Z-score” value (30 min) was 6.5 (active).

As to CARNKRLSISAGNASASA [FS-3007], the “furin cleavage Z-score” value is 0.116 (inactive) (7.5 min), -1.14 (inactive) (15 min) and 0.746 (inactive) (30 min).

For CARNKRIWASAGNASASA [FS-2728], the “furin cleavage Z-score” value (7.5 min) is 0.843 (inactive), the “furin cleavage Z-score” value (15 min) was 1.63 and the “furin cleavage Z-score” value (30 min) is -0.176 (inactive).

On to CARAKRGNIHAGNASASA [FS-2250], for which the “furin cleavage Z-score” value (7.5 min) was 0.0194 (inactive), the “furin cleavage Z-score” value (15 min) is 0.245 (inactive) and the “furin cleavage Z-score” value (30 min) worked out at 1.46.

In the case of CARNKRNSKMAGNASASA [FU4], the “furin cleavage Z-score” value runs as follows: (7.5 min) 5.8 (active); (15 min) 8.1 (active); (30 min) 7.99 (active).

With CANVCCSMSYAGNASASA [HC2001], the “furin cleavage Z-score” value by setting is: (7.5 min) 0.0522 (inactive); (15 min) 1.55; (30 min) 1.28.

With CAMHLQGPEDAGNASASA [NG10], the “furin cleavage Z-score” value was 0.395 (inactive) (7.5 min), -0.679 (inactive) (15 min) and -0.939 (inactive) (30 min).

On to CALAAKLVALAGNASASA [HC862], for which the “furin cleavage Z-score” value is, setting by setting: (7.5 min) 1.87; (15 min) -0.745 (inactive); (30 min) 0.749 (inactive).

With CAPVVHGCPLAGNASASA [HC1315], the “furin cleavage Z-score” value runs as follows: (7.5 min) -0.719 (inactive); (15 min) -0.657 (inactive); (30 min) -0.124 (inactive).

Turning to CAVCGAPPCVAGNASASA [HC442], the “furin cleavage Z-score” value runs as follows: (7.5 min) 1.21; (15 min) 0.519 (inactive); (30 min) 0.314 (inactive).

Take CAEVVTKTWVAGNASASA [HC151]: the “furin cleavage Z-score” value is -0.0944 (inactive) (7.5 min), 0.88 (inactive) (15 min) and -0.37 (inactive) (30 min).

As for CAEVAASCGGAGNASASA [HC567], the “furin cleavage Z-score” value is -0.691 (inactive) (7.5 min), -0.994 (inactive) (15 min) and -0.368 (inactive) (30 min).

As to CAHRFAPPCKAGNASASA [HC1226], the “furin cleavage Z-score” value is -2.1 (inactive) (7.5 min), -0.755 (inactive) (15 min) and 0.739 (inactive) (30 min).

For CARAKKGLGMAGNASASA [FS-2128], the “furin cleavage Z-score” value (7.5 min) was 1.05, the “furin cleavage Z-score” value (15 min) is 0.216 (inactive) and the “furin cleavage Z-score” value (30 min) is 0.932 (inactive).

CARAKRSSKMAGNASASA [FS-3181]: the “furin cleavage Z-score” value is 5.7 (active) (7.5 min), 7.55 (active) (15 min) and 8.74 (active) (30 min).

With CARAKRSVHFAGNASASA [FS-2640], the “furin cleavage Z-score” value is, setting by setting: (7.5 min) -0.56 (inactive); (15 min) -0.574 (inactive); (30 min) 1.29.

With CATTPCSGMWAGNASASA [HC1906], the “furin cleavage Z-score” value (7.5 min) is 0.488 (inactive), the “furin cleavage Z-score” value (15 min) was 0.804 (inactive) and the “furin cleavage Z-score” value (30 min) was -1.44 (inactive).

Regarding CAHPVTKYIMAGNASASA [HC980], the “furin cleavage Z-score” value was -1.79 (inactive) (7.5 min), 0.202 (inactive) (15 min) and -0.88 (inactive) (30 min).

For CAPTARPKRKAGNASASA [FS-913], the “furin cleavage Z-score” value by setting is: (7.5 min) 4.97 (active); (15 min) 4.54 (active); (30 min) 4.32 (active).

As to CAKAEREKRKAGNASASA [FS-807], the “furin cleavage Z-score” value was 0.64 (inactive) (7.5 min), 0.758 (inactive) (15 min) and 1.86 (30 min).

Turning to CAPRPISYLKAGNASASA [HC738], the “furin cleavage Z-score” value by setting is: (7.5 min) 0.812 (inactive); (15 min) 1.42; (30 min) 0.555 (inactive).

For the sequence CAPAQRTKRKAGNASASA [FS-836], the “furin cleavage Z-score” value was 10.3 (active) (7.5 min), 11.5 (active) (15 min) and 9.82 (active) (30 min).

CAPAKRPKRKAGNASASA [FS-1470]: the “furin cleavage Z-score” value was 11.2 (active) (7.5 min), 12 (active) (15 min) and 9.89 (active) (30 min).

On to CAAFRRGVTKAGNASASA [FS-1876], for which the “furin cleavage Z-score” value was -0.242 (inactive) (7.5 min), -0.144 (inactive) (15 min) and -1.52 (inactive) (30 min).

As for CAFAPPCKPLAGNASASA [HC1227], the “furin cleavage Z-score” value by setting is: (7.5 min) -0.328 (inactive); (15 min) -1.28 (inactive); (30 min) -1.52 (inactive).

Consider CAMIAGAHWGAGNASASA [HC334], for which the “furin cleavage Z-score” value is -0.899 (inactive) (7.5 min), -0.615 (inactive) (15 min) and -0.232 (inactive) (30 min).

In the case of CAVTRRKGRCAGNASASA [FS-1294], the “furin cleavage Z-score” value runs as follows: (7.5 min) 3.46; (15 min) 5.29 (active); (30 min) 5.86 (active).

CARTGRACECAGNASASA [FS-2464]: the “furin cleavage Z-score” value is -0.465 (inactive) (7.5 min), 0.257 (inactive) (15 min) and 0.474 (inactive) (30 min).

Regarding CAVTRHADVIAGNASASA [HC727], the “furin cleavage Z-score” value runs as follows: (7.5 min) -0.38 (inactive); (15 min) 1; (30 min) -0.771 (inactive).

CAHFKRTRRSAGNASASA [FS-1532]: the “furin cleavage Z-score” value runs as follows: (7.5 min) 10.4 (active); (15 min) 10.2 (active); (30 min) 8.6 (active).

On to CAALVRTRRCAGNASASA [FS-214], for which the “furin cleavage Z-score” value (7.5 min) is 5.77 (active), the “furin cleavage Z-score” value (15 min) is 6.03 (active) and the “furin cleavage Z-score” value (30 min) was 5.43 (active).

Turning to CAALLRTRRSAGNASASA [FS-972], the “furin cleavage Z-score” value reads like this: (7.5 min) 8.62 (active); (15 min) 7.98 (active); (30 min) 4.19 (active).

For CAALVVGVVCAGNASASA [HC1106], the “furin cleavage Z-score” value is -0.352 (inactive) (7.5 min), -0.584 (inactive) (15 min) and -0.588 (inactive) (30 min).

For the sequence CAALVMAQLLAGNASASA [HC326], the “furin cleavage Z-score” value runs as follows: (7.5 min) 0.829 (inactive); (15 min) 0.666 (inactive); (30 min) -0.00652 (inactive).

With CATALNCNDSAGNASASA [HC373], the “furin cleavage Z-score” value runs as follows: (7.5 min) -0.291 (inactive); (15 min) 1.13; (30 min) -0.956 (inactive).

CADPNIRTGVAGNASASA [HC798]: the “furin cleavage Z-score” value runs as follows: (7.5 min) -0.151 (inactive); (15 min) 0.395 (inactive); (30 min) 0.163 (inactive).

(Values after the supplement of paper PMC3545927.)
